# Screens: PubChem, National Center for Advancing Translational Sciences (NCATS)
# Compounds with a hit are over-represented: about 7.5% of the library has one in this group of screens.
# KinaseGlo FLuc – counter-screen: inhibitors of Kinase-Glo firefly luciferase | Kinase-Glo luciferase, ATP luminescence, 8 min | Potency, µM (top dose mostly 38.3 µM), for inactives: at the highest dose activity change, negative = inhibition, most hits filed as inhibitors | AID 1379 | Q27757 | 200,000 compounds, 0.28% hits; note: % is set by controls: 0 for no effect and ±100 for the full control effect; nearly all actives have a fitted effect of over 60% in size
#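 Luminescence was the read-out, taken after 8-minute incubation at ambient temperature. Luciferase turned over luciferin with 10 uM ATP in imidazole pH 7.2 buffer containing KCl, MgCl2, Tween 20 and BSA.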
# SMN2 splice up – increases expression of the SMN2 splice variant | HEK293 SMN2-luciferase splicing reporter, luminescence, 30-36 h | Potency, µM (series often up to 46.1 µM), without a hit: at the top dose activity change, positive = activation, most hits filed as activators | 210,000 compounds, 2.8% hits; note: % of control where 0% means no effect; nearly all actives have a fitted effect of over 55% in size
#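 HEK293 cells carry an SMN2 […]–luciferase reporter in which exon 7 inclusion puts luciferase in frame. Cells were plated 10-12 h before compound addition, then incubated 30-36 h at 37C. ONE-Glo luminescence was read; sodium butyrate at 4.5 mM final served as control.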
# FLuc counter – inhibits or activates purified firefly luciferase, miR-21 counter-screen | P08659 | purified FLuc, Km substrates, luminescence inhibition | Potency, µM (series often up to 57.5 µM), for the others: top-dose activity change, negative = inhibition, hits mostly inhibitors | 360,000 compounds, 6.9% hits;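 note: plate controls were vehicle for no effect and reference inhibitor for full effect; nearly all actives have a fitted effect of over 55% in size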
# Target sequence (P08659 whole entry, looked up): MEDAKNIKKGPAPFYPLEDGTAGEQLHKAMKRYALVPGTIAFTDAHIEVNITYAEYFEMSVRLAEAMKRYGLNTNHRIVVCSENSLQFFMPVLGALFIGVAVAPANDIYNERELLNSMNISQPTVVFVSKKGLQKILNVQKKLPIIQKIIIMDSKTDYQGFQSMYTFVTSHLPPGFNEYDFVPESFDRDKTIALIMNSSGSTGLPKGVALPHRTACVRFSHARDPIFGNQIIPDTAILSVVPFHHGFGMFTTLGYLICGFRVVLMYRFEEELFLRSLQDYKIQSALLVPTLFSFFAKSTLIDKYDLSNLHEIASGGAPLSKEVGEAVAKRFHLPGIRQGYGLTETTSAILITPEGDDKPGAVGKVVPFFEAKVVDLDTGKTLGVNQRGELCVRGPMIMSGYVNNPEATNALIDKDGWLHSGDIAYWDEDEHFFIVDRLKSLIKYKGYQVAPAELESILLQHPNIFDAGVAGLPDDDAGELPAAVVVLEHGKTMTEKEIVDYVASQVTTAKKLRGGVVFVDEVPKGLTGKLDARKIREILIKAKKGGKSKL
#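 Biochemical qHTS of compounds, final roughly 60 µM downward over six points, against 10 nM purified firefly luciferase using Km concentrations of substrates (10 uM D-luciferin, 10 uM ATP) in Tris acetate pH 7.5 buffer; luminescence output.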
# ELG1 genotoxic – genotoxicity induction in ELG1-luciferase HEK293T cells; HEK293T ELG1-luciferase reporter, luminescence, 16 h; Potency, µM (series often up to 46 µM), without a hit: at the highest dose activity change, positive = activation, actives largely listed as activators; 330,000 compounds, 1.3% hits; AID 504466; note: % of control where 0% means no effect; nearly all actives have a fitted effect of over 60% in size
#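 Reporter readout depends on ELG1 protein level, which increases with genetic stress. After 16 hr compound exposure at 37 °C, luciferase activity was quantified using ONE-Glo.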
# Rab9 prom act – activates the Rab9 promoter; Huh7 Rab9 promoter-luciferase reporter, luminescence, 24 h; Potency, µM (titrated, usually from 9.22 µM), without a hit: at the top dose activation, negative = inhibition, actives largely listed as activators; 320,000 compounds, 2.8% hits; AID 485297; note: % of control where 0% means no effect; nearly all actives have a fitted effect of over 60% in size
#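 Cells were plated at 1500 per well in reduced-serum medium with 10% FBS and left 2 h. Compound in DMSO was then added for 24 h at 37 °C. Reporter signal was read by luminescence after 10 min with luciferase detection reagent.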
# NPC1 promoter act – NPC1 promoter activation | 320,000 compounds, 2.4% hits | Huh7 NPC1 promoter luciferase reporter, 24 h | Potency, µM (top dose mostly 9.22 µM), for the others: at the highest dose activation, usual class: activators; note: % of control where 0% means no effect; nearly all actives have a fitted effect of over 60% in size
#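 In 1536-well qHTS, Huh7 cells harboring an NPC1 promoter–luciferase construct received compound for 24 h; activation was quantified by luminescence following luciferase reagent addition.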
# * hit, by the source's call; ? = inconclusive; · = no result given; ! = not confirmed by another sample; [ ] = remark or other dose. Calls come from the whole dose curve; as a rule, active = well fitted curve in the direction sought with a large enough effect; inconclusive = small, poorly fitted or top-dose-only effect, or another doubt; inactive = no such curve, though single readings can be large; an effect the other way counts as inactive or inconclusive. Potency is the fitted concentration of half-maximal effect.
SMILES,KinaseGlo FLuc,SMN2 splice up,FLuc counter,ELG1 genotoxic,Rab9 prom act,NPC1 promoter act
CC(CNC(=O)Cn1ccc2cc(S(=O)(=O)N3CCCCCC3)ccc21)c1ccccc1 (stereo not drawn),·,·,-18.6%,·,·,·
Cc1ccc2c(=O)cc(C(=O)Nc3c(C(=O)Nc4cccc(Cl)c4)oc4ccccc34)oc2c1,·,-4.3%,1.2%,·,·,·
COc1cc(/C=C/C(=O)c2ccc3c(c2)OCCO3)cc(Br)c1OCC(=O)N(C)C,·,·,12µM*,-34.7%,-21.9%,-21.4%
CCCc1ccc(OC(=O)c2ccc(O)cc2Cl)cc1,0.8%,?,2.39µM*,?,1µM*,2µM*
C=CCNc1nc(-c2ccc(OC)cc2OC)cs1,-0.1%,?,12µM*,?,3.16µM*,2.82µM*
O=c1[nH]c(SCc2ccc(Br)cc2)nc2c1CCCC2,·,·,0.6%,·,·,·
Cc1cc(C(=O)COC(=O)c2ccc(O)cc2)c(C)n1CC1CCCO1 (stereo not drawn),-5.8%,23.0%,4.78µM*,?,3.98µM*,1.78µM*
CSc1ccc(CNc2ccc(C)cc2)cc1,-1.4%,-5.3%,9.53µM*,?,3.98µM*,3.55µM*
CCCC(=O)Nc1nc2ccc(C(=O)OCC)cc2s1,-2.7%,17.8µM*,?,10.3µM*,?,0.631µM*
O=C(CC1=NCCNC(c2ccccc2)C1)c1ccccc1O (stereo not drawn),10.5%,11.2µM*,0.1%,9.4%,?,16.5%
CN1CCc2c(sc(/N=C/c3cc(Cl)ccc3O)c2C#N)C1,·,·,2.39µM*,16.4µM*,?,18.1%
O=C(CSc1nnc(-c2cccs2)o1)N1CCOCC1,-3.8%,-0.9%,0.2%,3.7%,0.5%,-0.9%
O=C(NCc1ccco1)/C(=C/c1ccc(C(F)(F)F)cc1)c1nc2ccccc2[nH]1,-5.5%,24.5%,12µM*,?,14.7%,10.0%
CC(/C=N\NC(=O)c1cc(C)oc1C)=C\c1ccccc1,-25.3%,?,2.13µM*,?,2.51µM*,?
Cc1nn2c(=O)cc(COC(=O)c3ccc(NC(=O)COc4ccccc4F)cc3)nc2s1,·,·,0.7%,·,·,·
CCN(CC)S(=O)(=O)c1ccc(NC(=O)c2cccc3c2C(=O)N(CCOC)C3)cc1,1.0%,2.0%,3.2%,10.8%,0.7%,-0.3%
O=C(COC(=O)c1cccnc1Cl)c1ccc(F)cc1,-15.1%,14.1%,3.01µM*,7.5%,1.0%,1.7%
O=C(N/N=C/c1cccn1-c1ccc(O)cc1)c1cccc2ccccc12,·,·,-2.0%,1.6%,-5.9%,1.1%
COc1ccc(CNC(=O)Cn2ncc3c(=O)oc4ccccc4c32)c(OC)c1,·,-1.8%,-1.2%,·,·,·
COc1ccc(-c2csc(NC(=O)COC(=O)C3=COCCO3)n2)cc1,-2.6%,14.1µM*,1.8%,14.7%,3.98µM*,3.55µM*
CC(=O)NS(=O)(=O)c1ccc(NC(=O)c2cc(-c3cccs3)nc3ccccc23)cc1,1.4%,-0.1%,?,0.3%,-0.1%,0.2%
COC(=O)c1cc(NC(=O)CCc2c(C)nc3c(c(C)nn3C(C)(C)C)c2C)cc(C(=O)OC)c1,·,10.7%,-1.2%,·,·,·
Clc1ccccc1CSc1snnc1-c1ccccc1,-1.2%,-10.4%,21.3µM*,?,28.8%,22.3%
C#CCn1c(S(=O)(=O)Cc2ccccc2Cl)nc(-c2ccccc2)c1-c1ccccc1,3.4%,5.62µM*,5.6%,-5.2%,-5.5%,-3.2%
COCCCNC(=O)c1sc2nc(C)c(C(=O)Nc3ccc(C)cc3C)c(-c3ccccc3Cl)c2c1N,·,-11.6%,-19.0%,·,·,·
SMILES,KinaseGlo FLuc,SMN2 splice up,FLuc counter,ELG1 genotoxic,Rab9 prom act,NPC1 promoter act
c1ccc(CNc2ncnc3c2cnn3-c2ccccc2)cc1,·,·,?,?,5.6%,-12.2%
Cc1cc(/C=C2/SC(=O)N(CC(=O)N3CCOCC3)C2=O)c(C)n1-c1ccccc1F,-2.5%,11.2µM*,0.379µM*,?,1.58µM*,3.55µM*
COc1ccc(NC(=O)C(CC(C)C)NS(=O)(=O)c2ccc3c(c2)oc(=O)n3C)cc1Cl (stereo not drawn),·,-3.2%,-0.8%,·,·,·
Cc1ccc(Cl)cc1NC(c1ccc(F)cc1)c1nnc(-c2ccccc2)o1 (stereo not drawn),·,·,-15.3%,·,·,·
COc1ccc(-n2nc(C(=O)NCC(=O)N3CCN(c4ccccc4)CC3)c3ccccc3c2=O)cc1OC,·,·,0.849µM*,4.2%,13.5%,?
O=C1C2C3C=CC(C3)C2C(=O)N1/N=C/c1cc(Br)cc([N+](=O)[O-])c1O (stereo not drawn),0.7%,-15.7%,19µM*,10.8%,-4.9%,-4.1%
O=C(CSc1nnc(-c2cccs2)o1)N1CCCCC1,-5.2%,12.6µM*,21.3µM*,9.2µM*,1.58µM*,2.51µM*
Cc1ccc(C(=O)O)cc1NC1(c2ccccc2)C(=O)c2ccccc2C1=O,·,·,-19.0%,·,·,·
O=C(O)c1cc2c(s1)-c1ccccc1CC2,1.2%,-13.3%[1.84 µM],-15.9%,1.7%,7.9%,1.6%
CCC(C)(C)c1ccc(OC(=O)c2cccnc2Cl)cc1,·,·,4.78µM*,?,5.8%,-1.3%
CC1CCCN(C(=O)c2cc3c(=O)n(C)c4ccccc4c3s2)C1 (stereo not drawn),·,20.9%,0.2%,·,·,·
COc1cc(OC)c(C(=O)Nc2cccc(C(C)=O)c2)cc1OC,-8.4%,-11.6%,13.5µM*,?,?,17.6%
C=CCn1c(C)cc(C(=O)COc2ncnc3sccc23)c1C,-2.0%,5.62µM*,2.39µM*,2.59µM*,0.794µM*,0.891µM*
CCOc1ccc(-c2nnc(SCC(=O)NC3CC3)o2)cc1,·,·,?,6.9%,-6.9%,-8.5%
CCS(=O)(=O)c1ccc2oc(Nc3ccccc3Cl)nc2c1,·,·,9.53µM*,5.17µM*,0.631µM*,1.58µM*
COc1ccc(C(=O)O)cc1NC(=S)NC(=O)c1ccc(-c2ccc(Cl)cc2)o1,-2.4%,-13.7%,13.5µM*,10.6%,1.5%,-0.6%
CCCc1ccc(OC(=O)c2cccs2)cc1,-1.0%,-4.6%,6.01µM*,11.5%,-2.2%,1.6%
O=C(O)c1ccccc1-c1ccccc1C(=O)Nc1ccc2c(c1)CCC2,·,·,-11.8%,-0.8%,0.3%,1.6%
N/C(=N\OC(=O)c1cccs1)c1cccc([N+](=O)[O-])c1,-5.3%,19.5%,3.38µM*,?,26.3%,21.3%
O=c1c2ccccc2cnn1-c1ccc2ccccc2c1,-28.7%,5.01µM*,1.2µM*,?,1.78µM*,1.41µM*
CCC[C@@H]1C[C@@]1(CCC)C(NP(=O)(c1ccccc1)c1ccccc1)c1ccc(Cl)cc1 (stereo partly drawn),-2.3%,-21.5%,·,·,·,·
COc1ccc(CNC(=O)Cn2c(-c3ccccc3)cc(C(C)=O)c2C)cc1OC,·,-11.0%,-0.5%,·,·,·
CCn1cc(CNCc2cn(C)nc2-c2ccc(C3CCCCC3)cc2)cn1,·,·,15.1µM*,-0.3%,-2.0%,-2.2%
O=C(NCc1ccco1)c1cc(-c2ccccc2)on1,-2.8%,12.6µM*,?,18.4µM*,2.82µM*,?
COc1c(Cl)cccc1-c1cn2ccc(C)cc2n1,·,·,0.675µM*,?,0.562µM*,1.26µM*
